Screens as filed in PubChem BioAssay.
ATG4B inh – blocks human ATG4B protease cleavage of LC3 substrate; AID 504462; ATG4B cleavage of LC3-PLA2, NBD-HPC fluorescence, 1 h; inhibition, % at 8.33 µM; 340,000 tested, 0.51% active; Q9Y4P1; in the data active means inhibition above about 40%
CHRM1 antagonist – antagonists of human M1 muscarinic receptor; AID 588852; inhibition, % at 3 µM; CHO-K1 hM1, Fluo-8 calcium fluorescence, ACh EC80 antagonist; P11229; 360,000 tested, 1.3% active;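 active means percent inhibition above its own plate's cutoff, namely the mean of that plate's compound wells plus 3 SD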;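 further: peak over basal fluorescence ratio during 140 s after agonist addition; 0% = ACh EC80 plus DMSO and 100% = DMSO alone without agonist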
Target sequence (P11229 whole entry, looked up): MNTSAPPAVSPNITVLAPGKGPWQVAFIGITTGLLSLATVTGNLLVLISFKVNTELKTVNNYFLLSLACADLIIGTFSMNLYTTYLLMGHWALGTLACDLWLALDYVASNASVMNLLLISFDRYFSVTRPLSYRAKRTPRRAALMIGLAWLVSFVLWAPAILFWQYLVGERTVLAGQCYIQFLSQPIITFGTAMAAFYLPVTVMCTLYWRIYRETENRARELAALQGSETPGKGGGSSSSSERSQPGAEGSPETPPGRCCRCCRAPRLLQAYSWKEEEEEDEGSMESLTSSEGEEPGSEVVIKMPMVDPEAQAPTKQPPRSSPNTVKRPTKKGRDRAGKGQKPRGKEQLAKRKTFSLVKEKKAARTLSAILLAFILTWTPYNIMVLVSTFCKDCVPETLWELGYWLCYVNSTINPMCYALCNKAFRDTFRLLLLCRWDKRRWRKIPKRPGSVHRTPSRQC
CHRM1 PAM – human CHRM1 positive allosteric modulation. activation, % at 3 µM. 360,000 tested, 0.088% active. P11229. CHO-K1 hM1, Fluo-8 calcium fluorescence, ACh EC20; 0% = ACh EC20, 100% = maximal ACh. AID 588819; in the data active means activation above about 19%, passing the limit was not always enough
SKN-1 inh – blocks SKN-1 activity in C. elegans. C. elegans VP596 Pgst-4::GFP/RFP ratio, acrylamide-induced, 24 h. inhibition, % at 21.8 µM. 360,000 tested, 0.49% active;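 active means interference check ratio from 0.5 to 1.5 plus GFP to RFP signal ratio inhibition reaching or exceeding a fixed threshold, cut at about 30% in these data, passing the limit was not always enough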
M1 ag – human M1 muscarinic receptor agonism. AID 588814. activation, % at 3 µM. P11229. 360,000 tested, 0.33% active. CHO-K1 hM1, Fluo-8 calcium fluorescence, agonist mode; 0% DMSO, 100% acetylcholine EC100;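 active means activation above the run's mean compound activation plus 3 SD, cut at about 16% in these data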;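 further: peak over basal fluorescence ratio within a 140 s kinetic read after compound addition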
Myeloid diff 2 – myeloid differentiation induction; ER-HoxA9 myeloid progenitors, lysozyme-GFP differentiation, flow cytometry; calls only at 10 µM; 360,000 tested, 1% active; AID 624256;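 active means normalized GFP-positive differentiation at or above the plate's own cutoff, the solvent-only control mean plus 3 SD; inconclusive means no clear call, values can overlap the other calls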;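 further: cells exposed to compound for four days before flow analysis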
Starred values were filed as active, the others as inactive; i = inactive; ? = inconclusive; / = no result given; + = active, no number. A selection: hits, their analogues and other compounds. The true share with any hit is near 3.5%.

SMILES | ATG4B inh | CHRM1 antagonist | CHRM1 PAM | SKN-1 inh | M1 ag | Myeloid diff 2
CC(C)(C)NC(=S)NNC(=O)[C@H]1C[C@@H]1c1ccccc1 | -1 | 11 | 2 | 6 | -3 | i
COc1ccc(NC(=O)C(C)Oc2ccc(/C(C)=N\O)cc2)cc1 (stereo not given) | 3 | 1 | -3 | 9 | 17* | i
CCn1ncc(C2=NOC(C(=O)NCC(C)C)C2)c1C (stereo not given) | -10 | -7 | 8 | 5 | -3 | i
CC(c1ccccc1)n1c(Br)nc2c1c(=O)[nH]c(=O)n2C (stereo not given) | -5 | -1 | 2 | 24 | -2 | i
O=C(COC(=O)c1cc(S(=O)(=O)N2CCOCC2)ccc1Cl)c1ccc[nH]1 | / | 5 | -4 | 11 | -3 | +
COc1cc(/C=C(\C#N)C(=O)NCCc2ccccc2)cc(OC)c1O | -2 | -2 | 4 | -4 | 9 | i
CC1(C)N=C(N)N=C(N)N1c1ccccc1 | -9 | -13 | 0 | -5 | -5 | i
CCCOc1ccc(C(=O)CCC(=O)OCC(=O)Nc2cccc(S(N)(=O)=O)c2)cc1 | -13 | 12 | -8 | -12 | 0 | i
Cc1ccc(C)c(OCc2cc(C(=O)N3CC[C@H](O)C3)no2)c1 | 16 | -6 | 4 | 19 | 0 | i
CN(C)S(=O)(=O)N1CCC(Oc2ccc(C(=O)N3CCCCCCC3)cc2)CC1 | 17 | -2 | -2 | 1 | 2 | ?
CCCCCCCCCCCCCCCC[n+]1cccc2ccccc21 | 51* | 47* | -25 | 53* | -13 | /
COc1ccc(NC(=O)CCCNC(=O)Cn2cnc3sc(C)c(C)c3c2=O)c(OC)c1 | -4 | 22* | -9 | -10 | 0 | i
CC1CCN(CC(=O)N2CCCc3c2c(=O)oc2ccc(OCc4ccccc4)cc32)CC1 | -6 | 49* | -23 | 6 | -6 | i
O=C(NC1CCCCC1)NS(=O)(=O)c1ccc2c(c1)CCC2 | 4 | -9 | 3 | 15 | -8 | i
Cc1nn2c(-c3ccccc3)ccnc2c1-c1ccccc1 | -12 | 2 | -1 | 11 | -2 | i
COC(=O)C1=C(C)NC(C)=C(C(=O)OC)C1c1ccccc1OCc1c(C)no[n+]1[O-] | -12 | -13 | 22* | 10 | -4 | i
COc1ccc(S(=O)(=O)Nc2ccc(C)c(S(=O)(=O)N3CCOCC3)c2)cc1[N+](=O)[O-] | 3 | -10 | 4 | 6 | -2 | i
CSC1=NCCN1C(=O)c1ccc2c(c1)OCO2 | -4 | -22 | 4 | -21 | -3 | i
O=c1[nH]c2ccccc2nc1/C=C/c1ccccc1 | -4 | -7 | 8 | 12 | -5 | i
CC(=O)Nc1ccc(S(=O)(=O)NCCSCc2ccco2)cc1 | -4 | -25 | 6 | -1 | -3 | i
Cc1ccc(Cn2c(C(C)Nc3nc(-c4ccc(Cl)cc4)cs3)nc3cc(C(=O)NCCCO)ccc32)cc1 (stereo not given) | 3 | 6 | 3 | 14 | -9 | +
COc1ccc(OC)c(-c2oc3ccccc3c(=O)c2O)c1 | -5 | -3 | 6 | -4 | -4 | /
COc1ccc(-c2csc(N)n2)cc1 | -6 | -2 | 7 | -7 | -7 | i
CC(C)(C)n1ncc2c(=O)n(Cc3ccc(Cl)c(Cl)c3)cnc21 | -3 | -2 | 7 | 12 | -1 | +
COc1ccc(Cl)cc1NC(=O)c1ccco1 | 2 | -16 | 12 | 23 | -4 | i
SMILES | ATG4B inh | CHRM1 antagonist | CHRM1 PAM | SKN-1 inh | M1 ag | Myeloid diff 2
O=S(=O)(NCc1ccc(C(F)(F)F)cc1)c1ccc(-n2cnnn2)cc1 | -7 | 8 | -6 | -9 | -2 | +
CN1/C(=C\C(=O)CSc2cccc[n+]2[O-])C(C)(C)c2ccccc21 | 1 | 22 | -4 | 17 | -4 | i
CC(C)C[C@H]1CNC(=S)N1CC1CCN(CCCC2CCCCC2)CC1 | / | 83* | -31 | -23 | -12 | i
COc1ccc(CCNC(=O)Cn2cnc3sc(C)c(-c4ccc(F)cc4)c3c2=O)cc1OC | -1 | 4 | 1 | -2 | 18* | i
COc1ccc2nc(SCC(=O)Nc3ccc(S(=O)(=O)N4CCCC4)cc3)c(C#N)cc2c1 | -11 | 3 | -2 | 40* | -6 | i
Cc1ccc(-n2ncc3c(N4CCN(c5ccccc5)CC4)ncnc32)c(C)c1 | -3 | 24* | -17 | -16 | 3 | i
CC(C)(C)c1csc(NC(=O)C2=COCCO2)n1 | 3 | 40* | -15 | 27 | -6 | i
Cc1ccc(OCC(=O)Nc2nnc(C3CCCO3)s2)c(Br)c1 (stereo not given) | 7 | 37* | -15 | 10 | -5 | i
Cc1c(NC(=O)c2cccc(NC(=O)Cc3ccccc3Cl)c2)c(=O)n(-c2ccccc2)n1C | / | -1 | 1 | 26 | -2 | i
CCN1CCN(CCNC(=O)c2ccc(/C=C3/Sc4ccccc4N(Cc4ccccc4C)C3=O)cc2)CC1 | 3 | 21 | -16 | 4 | 4 | +
CCOC(=O)c1ccc(S(=O)(=O)NNc2ccc(C(F)(F)F)cn2)cc1 | -5 | 6 | -4 | -9 | -6 | i
Cn1c(N=Nc2ccc(N3CCOCC3)cc2)[n+](C)c2ccccc21 | 2 | 1 | 2 | 39* | -9 | i
O=C(Nc1ccc(N2CCCC2)c(Cl)c1)c1cccnc1 | -3 | -6 | 6 | 18 | -6 | i
O=C(C1CCN(S(=O)(=O)c2cccc3nsnc23)CC1)N1CCc2ccccc21 | 1 | -19 | 0 | -13 | -3 | i
Cc1cccc(-n2c(C)cc(/C=N/n3cnnc3)c2C)c1 | -8 | 70* | -21 | 16 | -3 | i
CCOc1ccc(NS(=O)(=O)c2ccc(C(=O)N3CCCCC3)cc2)cc1 | 0 | 15 | -12 | -3 | 23* | i
CNC(=O)c1ccc(-c2sc3nc(N4CCOCC4)c4c(c3c2N)CC(C)(C)OC4)o1 | -21 | -10 | -2 | 2 | -2 | i
Cc1csc2c(N3CCN(C(=O)Nc4ccccc4)CC3)ncnc12 | -3 | 11 | -8 | 15 | -1 | i
c1ccc(Oc2cccc(OCCCCN3CCCC3)c2)cc1 | 2 | 40* | -28 | 3 | -11 | i
Cc1nnc(NC(=O)c2sc3nc(-c4cccs4)cc(C(F)(F)F)c3c2N)s1 | 30 | 39* | -23 | 14 | 52* | +
OCC[C@@H]1C[C@H](O)[C@@H](O)[C@@]2(CCCc3ccccc3O2)O1 | 16 | 3 | 1 | 5 | -3 | i
CC1=CC(C)(C)N(C(=O)c2ccc(F)cc2)c2cc3c(cc21)OCO3 | -6 | 10 | 8 | 24 | 18* | i
c1ccc(CSc2nnc(-c3ccco3)n2Cc2ccco2)cc1 | 11 | -3 | 9 | 5 | -1 | i
